Legend:
Experiment in all cases: PBM; 200 nM protein, PBS
Conditions in all cases: dsDNA, one strand shown
[1] = biological target: ALX3 (Homo sapiens, UniProt O95076 139-225, N203Q)
[2] = biological target: VAX1 (Homo sapiens, UniProt Q5SQQ9 86-172)
[3] = biological target: VAX1 (Homo sapiens, UniProt Q5SQQ9 86-172, T142I)
[4] = biological target: ALX3 (Homo sapiens, UniProt O95076 139-225, N203S)
[5] = biological target: VAX1 (Homo sapiens, UniProt Q5SQQ9 86-172, K157R)
[6] = biological target: HOXB6 (Homo sapiens, UniProt P17509 132-218, K202E)
Sequence of HOXB6 (P17509 132-218 K202E): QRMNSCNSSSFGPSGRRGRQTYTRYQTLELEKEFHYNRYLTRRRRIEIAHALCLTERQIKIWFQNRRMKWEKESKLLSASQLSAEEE

[7] = biological target: MSX2 (Homo sapiens, UniProt P35548 130-214, R199I)
Sequence of MSX2 (Homo sapiens, UniProt P35548 130-214, R199I) (P35548 130-214 R199I): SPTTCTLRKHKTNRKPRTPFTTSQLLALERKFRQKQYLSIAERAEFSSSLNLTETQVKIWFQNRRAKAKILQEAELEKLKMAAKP

[8] = biological target: MSX2 (Homo sapiens, UniProt P35548 130-214)
Sequence of MSX2 (Homo sapiens, UniProt P35548 130-214) (P35548 130-214): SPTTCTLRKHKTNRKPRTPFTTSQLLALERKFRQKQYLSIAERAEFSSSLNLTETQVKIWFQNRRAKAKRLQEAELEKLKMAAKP

[9] = biological target: MSX2 (Homo sapiens, UniProt P35548 130-214, F161Y)
Sequence of MSX2 (Homo sapiens, UniProt P35548 130-214, F161Y) (P35548 130-214 F161Y): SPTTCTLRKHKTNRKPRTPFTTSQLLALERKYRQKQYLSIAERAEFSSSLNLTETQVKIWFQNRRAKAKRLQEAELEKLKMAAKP

[10] = biological target: ALX1 (Homo sapiens, UniProt Q15699 118-204, L144V)
Sequence of ALX1 (Homo sapiens, UniProt Q15699 118-204, L144V) (Q15699 118-204 L144V): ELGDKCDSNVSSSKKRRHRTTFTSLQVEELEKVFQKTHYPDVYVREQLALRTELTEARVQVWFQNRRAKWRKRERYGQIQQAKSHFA

[11] = biological target: ALX1 (Homo sapiens, UniProt Q15699 118-204, L144R)
Sequence of ALX1 (Homo sapiens, UniProt Q15699 118-204, L144R) (Q15699 118-204 L144R): as the sequence (Q15699 118-204 L144V) above, with V27R counted along it

[12] = biological target: ALX1 (Homo sapiens, UniProt Q15699 118-204)
Sequence of ALX1 (Homo sapiens, UniProt Q15699 118-204) (Q15699 118-204): as the sequence (Q15699 118-204 L144V) above, with V27L counted along it

[13] = biological target: PITX2 (Homo sapiens, UniProt Q99697 72-157)
[14] = biological target: HOXC9 (Homo sapiens, UniProt P31274 178-260, K195R)
Sequence of HOXC9 (Homo sapiens, UniProt P31274 178-260, K195R) (P31274 178-260 K195R): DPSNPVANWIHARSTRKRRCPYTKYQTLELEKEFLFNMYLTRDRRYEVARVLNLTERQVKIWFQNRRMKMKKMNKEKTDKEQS

[15] = biological target: HOXC9 (Homo sapiens, UniProt P31274 178-260)
Sequence of HOXC9 (Homo sapiens, UniProt P31274 178-260) (P31274 178-260): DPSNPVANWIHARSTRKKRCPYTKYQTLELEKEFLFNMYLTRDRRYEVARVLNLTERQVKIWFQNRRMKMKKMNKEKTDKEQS

[16] = biological target: HOXC9 (Homo sapiens, UniProt P31274 178-260, R193K)
Sequence of HOXC9 (Homo sapiens, UniProt P31274 178-260, R193K) (P31274 178-260 R193K): as the sequence (P31274 178-260) above, with R16K counted along it

[17] = biological target: HOXC9 (Homo sapiens, UniProt P31274 178-260, R222W)
Sequence of HOXC9 (Homo sapiens, UniProt P31274 178-260, R222W) (P31274 178-260 R222W): as the sequence (P31274 178-260) above, with R45W counted along it

[18] = biological target: HOXD13 (Homo sapiens, UniProt P35453 263-343, T313R)
Sequence of HOXD13 (Homo sapiens, UniProt P35453 263-343, T313R) (P35453 263-343 T313R): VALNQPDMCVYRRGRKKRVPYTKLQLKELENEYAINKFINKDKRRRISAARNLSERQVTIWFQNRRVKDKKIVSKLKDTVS

[19] = biological target: HOXD13 (Homo sapiens, UniProt P35453 263-343)
Sequence of HOXD13 (Homo sapiens, UniProt P35453 263-343) (P35453 263-343): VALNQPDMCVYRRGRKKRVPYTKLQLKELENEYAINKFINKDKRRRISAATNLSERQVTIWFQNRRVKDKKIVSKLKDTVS

[20] = biological target: HOXD13 (Homo sapiens, UniProt P35453 263-343, T313A)
Sequence of HOXD13 (Homo sapiens, UniProt P35453 263-343, T313A) (P35453 263-343 T313A): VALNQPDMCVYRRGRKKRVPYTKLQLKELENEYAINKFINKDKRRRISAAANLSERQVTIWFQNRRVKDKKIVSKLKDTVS

Sequence of VAX1 (Homo sapiens, UniProt Q5SQQ9 86-172, K157R) (Q5SQQ9 86-172 K157R): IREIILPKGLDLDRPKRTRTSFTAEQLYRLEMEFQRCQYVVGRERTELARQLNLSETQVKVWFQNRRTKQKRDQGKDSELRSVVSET
Sequence of VAX1 (Homo sapiens, UniProt Q5SQQ9 86-172, T142I) (Q5SQQ9 86-172 T142I): as the sequence (Q5SQQ9 86-172 K157R) above, with T57I, R72K counted along it
Sequence of VAX1 (Homo sapiens, UniProt Q5SQQ9 86-172) (Q5SQQ9 86-172): as the sequence (Q5SQQ9 86-172 K157R) above, with R72K counted along it
Sequence of ALX3 (Homo sapiens, UniProt O95076 139-225, N203S) (O95076 139-225 N203S): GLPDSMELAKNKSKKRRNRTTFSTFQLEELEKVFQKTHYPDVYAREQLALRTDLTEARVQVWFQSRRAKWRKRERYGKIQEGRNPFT
Sequence of ALX3 (Homo sapiens, UniProt O95076 139-225, N203Q) (O95076 139-225 N203Q): as the sequence (O95076 139-225 N203S) above, with S65Q counted along it

Sequence: CGCTGCGC
- binding signal [1]: 7.75 upbm affinity estimate (log intensity, higher = more binding, comparable within an allelic series)
- binding signal [2]: 7.4 upbm affinity estimate (log intensity, higher = more binding, comparable within an allelic series)
- binding signal [3]: 7.38 upbm affinity estimate (log intensity, higher = more binding, comparable within an allelic series)
- binding signal [4]: 7.74 upbm affinity estimate (log intensity, higher = more binding, comparable within an allelic series)
- binding signal [5]: 7.41 upbm affinity estimate (log intensity, higher = more binding, comparable within an allelic series)

Sequence: CTGCGGAC
- binding signal [6]: 8.87 upbm affinity estimate (log intensity, higher = more binding, comparable within an allelic series)

Sequence: AACGCGGC
- binding signal [6]: 9.12 upbm affinity estimate (log intensity, higher = more binding, comparable within an allelic series)

Sequence: CCCCAGCG
- binding signal [7]: 9.51 upbm affinity estimate (log intensity, higher = more binding, comparable within an allelic series)
- binding signal [8]: 9.6 upbm affinity estimate (log intensity, higher = more binding, comparable within an allelic series)
- binding signal [9]: 9.52 upbm affinity estimate (log intensity, higher = more binding, comparable within an allelic series)

Sequence: AGCCGGCT
- binding signal [10]: 6.54 upbm affinity estimate (log intensity, higher = more binding, comparable within an allelic series)
- binding signal [1]: 7.78 upbm affinity estimate (log intensity, higher = more binding, comparable within an allelic series)
- binding signal [11]: 6.74 upbm affinity estimate (log intensity, higher = more binding, comparable within an allelic series)
- binding signal [12]: 6.76 upbm affinity estimate (log intensity, higher = more binding, comparable within an allelic series)
- binding signal [4]: 7.77 upbm affinity estimate (log intensity, higher = more binding, comparable within an allelic series)

Sequence: CGGCCTGC
- binding signal [13]: 7.72 upbm affinity estimate (log intensity, higher = more binding, comparable within an allelic series)

Sequence: CTCGGGCC
- binding signal [6]: 8.97 upbm affinity estimate (log intensity, higher = more binding, comparable within an allelic series)

Sequence: AGCGCCCG
- binding signal [6]: 8.99 upbm affinity estimate (log intensity, higher = more binding, comparable within an allelic series)

Sequence: CGCTCCGC
- binding signal [6]: 9.03 upbm affinity estimate (log intensity, higher = more binding, comparable within an allelic series)

Sequence: GTCCGGAC
- binding signal [14]: 9.77 upbm affinity estimate (log intensity, higher = more binding, comparable within an allelic series)
- binding signal [15]: 9.72 upbm affinity estimate (log intensity, higher = more binding, comparable within an allelic series)
- binding signal [16]: 9.8 upbm affinity estimate (log intensity, higher = more binding, comparable within an allelic series)
- binding signal [17]: 9.89 upbm affinity estimate (log intensity, higher = more binding, comparable within an allelic series)

Sequence: CCACCCGC
- binding signal [7]: 9.63 upbm affinity estimate (log intensity, higher = more binding, comparable within an allelic series)
- binding signal [8]: 9.57 upbm affinity estimate (log intensity, higher = more binding, comparable within an allelic series)
- binding signal [9]: 9.69 upbm affinity estimate (log intensity, higher = more binding, comparable within an allelic series)

Sequence: CGTCGCGC
- binding signal [1]: 7.76 upbm affinity estimate (log intensity, higher = more binding, comparable within an allelic series)
- binding signal [4]: 7.8 upbm affinity estimate (log intensity, higher = more binding, comparable within an allelic series)

Sequence: CGGCCACC
- binding signal [18]: 9.38 upbm affinity estimate (log intensity, higher = more binding, comparable within an allelic series)
- binding signal [19]: 9.42 upbm affinity estimate (log intensity, higher = more binding, comparable within an allelic series)
- binding signal [20]: 9.39 upbm affinity estimate (log intensity, higher = more binding, comparable within an allelic series)

Sequence: CGCGTGGC
- binding signal [7]: 9.55 upbm affinity estimate (log intensity, higher = more binding, comparable within an allelic series)
- binding signal [8]: 9.66 upbm affinity estimate (log intensity, higher = more binding, comparable within an allelic series)
- binding signal [9]: 9.65 upbm affinity estimate (log intensity, higher = more binding, comparable within an allelic series)

Sequence: CCCAGCCG
- binding signal [14]: 9.41 upbm affinity estimate (log intensity, higher = more binding, comparable within an allelic series)
- binding signal [15]: 9.56 upbm affinity estimate (log intensity, higher = more binding, comparable within an allelic series)
- binding signal [13]: 8.01 upbm affinity estimate (log intensity, higher = more binding, comparable within an allelic series)
- binding signal [16]: 9.38 upbm affinity estimate (log intensity, higher = more binding, comparable within an allelic series)
- binding signal [17]: 9.62 upbm affinity estimate (log intensity, higher = more binding, comparable within an allelic series)

Sequence: GGGGGGAC
- binding signal [14]: 9.27 upbm affinity estimate (log intensity, higher = more binding, comparable within an allelic series)
- binding signal [15]: 9.04 upbm affinity estimate (log intensity, higher = more binding, comparable within an allelic series)
- binding signal [16]: 9.37 upbm affinity estimate (log intensity, higher = more binding, comparable within an allelic series)
- binding signal [2]: 6.83 upbm affinity estimate (log intensity, higher = more binding, comparable within an allelic series)
- binding signal [17]: 9.31 upbm affinity estimate (log intensity, higher = more binding, comparable within an allelic series)
- binding signal [3]: 7.14 upbm affinity estimate (log intensity, higher = more binding, comparable within an allelic series)
- binding signal [5]: 7.04 upbm affinity estimate (log intensity, higher = more binding, comparable within an allelic series)

Sequence: AGATATAC
- binding signal [2]: 8.24 upbm affinity estimate (log intensity, higher = more binding, comparable within an allelic series)
- binding signal [3]: 8.22 upbm affinity estimate (log intensity, higher = more binding, comparable within an allelic series)
- binding signal [5]: 8.23 upbm affinity estimate (log intensity, higher = more binding, comparable within an allelic series)

Sequence: CAGGCCCG
- binding signal [7]: 9.39 upbm affinity estimate (log intensity, higher = more binding, comparable within an allelic series)
- binding signal [10]: 6.27 upbm affinity estimate (log intensity, higher = more binding, comparable within an allelic series)
- binding signal [11]: 6.24 upbm affinity estimate (log intensity, higher = more binding, comparable within an allelic series)
- binding signal [8]: 9.3 upbm affinity estimate (log intensity, higher = more binding, comparable within an allelic series)
- binding signal [9]: 9.36 upbm affinity estimate (log intensity, higher = more binding, comparable within an allelic series)
- binding signal [12]: 6.21 upbm affinity estimate (log intensity, higher = more binding, comparable within an allelic series)

Sequence: AGGCGCCC
- binding signal [1]: 7.72 upbm affinity estimate (log intensity, higher = more binding, comparable within an allelic series)
- binding signal [4]: 7.72 upbm affinity estimate (log intensity, higher = more binding, comparable within an allelic series)

Sequence: CGGGCCGC
- binding signal [10]: 6.4 upbm affinity estimate (log intensity, higher = more binding, comparable within an allelic series)
- binding signal [18]: 9.48 upbm affinity estimate (log intensity, higher = more binding, comparable within an allelic series)
- binding signal [11]: 6.44 upbm affinity estimate (log intensity, higher = more binding, comparable within an allelic series)
- binding signal [19]: 9.34 upbm affinity estimate (log intensity, higher = more binding, comparable within an allelic series)
- binding signal [20]: 9.63 upbm affinity estimate (log intensity, higher = more binding, comparable within an allelic series)
- binding signal [12]: 6.51 upbm affinity estimate (log intensity, higher = more binding, comparable within an allelic series)

Sequence: CCAGACGG
- binding signal [14]: 9.56 upbm affinity estimate (log intensity, higher = more binding, comparable within an allelic series)
- binding signal [15]: 9.6 upbm affinity estimate (log intensity, higher = more binding, comparable within an allelic series)
- binding signal [16]: 9.51 upbm affinity estimate (log intensity, higher = more binding, comparable within an allelic series)
- binding signal [17]: 9.67 upbm affinity estimate (log intensity, higher = more binding, comparable within an allelic series)

Sequence: CCGGGCGC
- binding signal [14]: 9.34 upbm affinity estimate (log intensity, higher = more binding, comparable within an allelic series)
- binding signal [15]: 9.51 upbm affinity estimate (log intensity, higher = more binding, comparable within an allelic series)
- binding signal [16]: 9.31 upbm affinity estimate (log intensity, higher = more binding, comparable within an allelic series)
- binding signal [17]: 9.66 upbm affinity estimate (log intensity, higher = more binding, comparable within an allelic series)

Sequence: CATGATCA
- binding signal [1]: 8.19 upbm affinity estimate (log intensity, higher = more binding, comparable within an allelic series)
- binding signal [4]: 8.21 upbm affinity estimate (log intensity, higher = more binding, comparable within an allelic series)

Sequence: GCGCTGCC
- binding signal [13]: 8 upbm affinity estimate (log intensity, higher = more binding, comparable within an allelic series)

Sequence: GCCAGTCC
- binding signal [18]: 9.53 upbm affinity estimate (log intensity, higher = more binding, comparable within an allelic series)
- binding signal [19]: 9.55 upbm affinity estimate (log intensity, higher = more binding, comparable within an allelic series)
- binding signal [20]: 9.63 upbm affinity estimate (log intensity, higher = more binding, comparable within an allelic series)

Sequence: AGGGCCCG
- binding signal [2]: 6.78 upbm affinity estimate (log intensity, higher = more binding, comparable within an allelic series)
- binding signal [3]: 7.02 upbm affinity estimate (log intensity, higher = more binding, comparable within an allelic series)
- binding signal [5]: 6.91 upbm affinity estimate (log intensity, higher = more binding, comparable within an allelic series)

Sequence: GCAGTGGC
- binding signal [2]: 7.24 upbm affinity estimate (log intensity, higher = more binding, comparable within an allelic series)
- binding signal [3]: 7.19 upbm affinity estimate (log intensity, higher = more binding, comparable within an allelic series)
- binding signal [5]: 7.24 upbm affinity estimate (log intensity, higher = more binding, comparable within an allelic series)
